Measured values as given in PubChem BioAssay.
The source made the active and inactive calls.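 The calls were made as follows, unless noted: active = fluorescence slope after compound addition differing from the mean of all screened samples at 99.7% confidence, in either direction; inactive = the rest.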

Legend:
[1] = inhibitors of TNFa-induced NFkB p65 translocation, primary screen, imaging, HUVEC, MLSMR starter and 10KST1 sets (AID 438;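 active = inhibition above 20% together with a positive visual image hit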;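 also: compound added about 3h40 before a 20 min TNFalpha stimulation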;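 as to inhibition: signal is the nuclear over cytoplasmic p65 intensity ratio per well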); settings: HUVEC TNFa-induced p65 nuclear translocation; cell count: measured here: nuclei count (cytotoxicity indicator), at 2.08 µM; inhibition: at 2 µM, stronger effect = higher value, 0% TNFa-plus-vehicle, 100% no-TNFa wells
[2] = reduction of polyQ htt aggregates in cells – imaging, exon1htt(103Q)mCFP cells, high-content imaging, primary screen (AID 483;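 active = visual image review flags a hit and inhibition of aggregation exceeds 20%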;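 also: compound exposure lasted 3 days before fixation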;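 as to nuclei count: percent of the per-plate median nuclei count of sample wells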); settings: exon1htt(103Q)mCFP cell line, aggregate imaging, at 2 µM; inhibition of aggregation: stronger effect = higher value; nuclei count: measured here: cell count, toxicity
[3] = endothelial E-selectin expression blockers – imaging, HUVEC, immunofluorescence, MLSMR starter and 10KST1 sets, primary screen (AID 487;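 active = visually confirmed hit in the image check and inhibition above 20%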;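 as to inhibition: signal is fraction of cell area covered by stained E-selectin grains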;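 as to nuclei count: 100% = median nuclei count of all wells on the same plate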); settings: HUVEC TNFalpha-induced E-selectin immunofluorescence imaging, at 2 µM; inhibition: stronger effect = higher value; nuclei count: measured here: cell number, toxicity
[4] = biological target: Voltage-gated potassium channel subunit beta-2 (Rattus norvegicus) (UniProt P62483); assay: inhibitors of rat Kvbeta2 reductase activity – biochemical, NADPH fluorescence, primary screen (AID 622;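 active = fluorescence slope higher than the sample average by over 3 SD, cut at about -0.22 in these data, passing the limit was not always enough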;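 also: slope of raw intensity against log time taken from 70 to 1610 s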); settings: recombinant KvBeta, 4-cyanobenzaldehyde reduction, at 10 µM, stronger effect = higher value
Sequence of Voltage-gated potassium channel subunit beta-2 (Rattus norvegicus) (P62483 whole entry, looked up): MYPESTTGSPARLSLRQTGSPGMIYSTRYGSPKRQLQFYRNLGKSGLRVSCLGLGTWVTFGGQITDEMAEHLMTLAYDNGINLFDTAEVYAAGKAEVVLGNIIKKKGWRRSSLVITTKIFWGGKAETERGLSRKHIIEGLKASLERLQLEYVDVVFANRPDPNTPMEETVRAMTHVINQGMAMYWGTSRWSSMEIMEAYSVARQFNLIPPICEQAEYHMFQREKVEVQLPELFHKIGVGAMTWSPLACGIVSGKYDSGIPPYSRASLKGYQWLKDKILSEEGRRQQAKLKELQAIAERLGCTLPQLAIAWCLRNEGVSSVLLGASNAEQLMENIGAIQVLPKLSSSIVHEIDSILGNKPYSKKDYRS

[5] = biological target: Voltage-gated potassium channel subunit beta-2 (Rattus norvegicus) (UniProt P62483); assay: enhancers of rat Kvbeta2 NADPH turnover – biochemical, NADPH fluorescence, primary screen (AID 623;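 active = NADPH fluorescence slope more negative than the mean of all samples by about 3 SD, 99.7% confidence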;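 also: fluorescence intensity change per second fitted from 20 to 320 s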); settings: Recombinant KvBeta, NADPH fluorescence decrease slope, 10 min; at 10 µM; stronger effect = lower value
[6] = biological target: Alpha-2C adrenergic receptor (Homo sapiens) (UniProt P18825); assay: compounds altering alpha2C-coupled GIRK flux – cell-based, HEK293 alpha2C/GIRK1/2, thallium flux, primary screen (AID 624); settings: thallium flux BTC fluorescence, at 10 µM, actives lie on both sides;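 also: slope of fluorescence ratio to pre-addition baseline per second over 15 to 24 s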
Sequence of Alpha-2C adrenergic receptor (Homo sapiens) (P18825 whole entry, looked up): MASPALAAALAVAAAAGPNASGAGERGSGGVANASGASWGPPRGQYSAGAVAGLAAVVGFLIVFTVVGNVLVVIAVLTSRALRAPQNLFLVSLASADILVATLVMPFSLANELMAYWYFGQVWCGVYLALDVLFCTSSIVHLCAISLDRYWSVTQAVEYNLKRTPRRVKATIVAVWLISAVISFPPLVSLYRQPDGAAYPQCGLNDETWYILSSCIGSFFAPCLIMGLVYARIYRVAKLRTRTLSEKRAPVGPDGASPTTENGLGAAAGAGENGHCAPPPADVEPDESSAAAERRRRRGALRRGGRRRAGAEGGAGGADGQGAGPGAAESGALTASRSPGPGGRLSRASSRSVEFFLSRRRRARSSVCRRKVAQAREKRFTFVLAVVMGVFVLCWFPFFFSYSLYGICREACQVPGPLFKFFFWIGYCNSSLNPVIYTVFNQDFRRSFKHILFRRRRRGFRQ

[7] = blockers of RIG-like receptor reporter activation – cell-based, Sendai virus stimulus, luciferase, 10K MLSCN set, TLR/RLR signaling modifier project, primary screen (AID 602276;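 active = inhibition at or above 50% at 10 µM; inactive = inhibition below 50%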;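 also: firefly luciferase from ISG56 promoter only with Renilla not read in this screen; 0% = Sendai virus plus DMSO and 100% = medium plus DMSO without virus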); settings: HEK293 RL24 IRF3 luciferase reporter, at 10 µM, stronger effect = higher value
[8] = TLR3 IRF3 reporter activation blockers – cell-based, poly I:C stimulus, luciferase, 10K MLSCN set, primary screen (AID 602277;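 active = inhibition of the reporter signal at or above 50%; inactive = inhibition below 50%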); settings: HEK293-TLR3 RL24 IRF3 luciferase reporter, at 10 µM, stronger effect = higher value

Row | SMILES | cell count [1] | inhibition [1] | inhibition of aggregation [2] | nuclei count [2] [%] | inhibition [3] | nuclei count [3] [%] | fluorescence slope [4] | NADPH fluorescence slope [5] | slope [6] | inhibition [7] | inhibition [8]
1 | O=C(O)CCNc1nc(-c2ccccc2)nc2ccccc12 | 619 | -7.6% (inactive) | -14.3% (inactive) | 103 | -28.1% (inactive) | 127 | -0.579 (inactive) | 3e-05 (inactive) | 0.00675 (inactive) | -3.96% (inactive) | 7.69% (inactive)
2 | CC1CN(C(=O)CSc2nnc(-c3ccncc3)n2-c2ccccc2)CC(C)O1 (centres undefined) | 447 | 2.9% (inactive) | 4% (inactive) | 101 | 71.2% (active) | 124 | -0.605 (inactive) | 5.9e-06 (inactive) | 0.00638 (inactive) | 20.7% (inactive) | 24.3% (inactive)
3 | CCOC(=O)C1CCCN(c2c(N3CCN(c4ccccn4)CC3)c(=O)c2=O)C1 (centres undefined) | 631 | 6.9% (inactive) | 11.3% (inactive) | 98.8 | -5.4% (inactive) | 132 | -0.503 (inactive) | -3.5e-05 (inactive) | 0.00587 (inactive) | 3.88% (inactive) | 27.8% (inactive)
4 | C=CCn1c(=O)c(C(=O)Nc2ccccc2C(=O)OCC)c(O)c2ccccc21 | 495 | -5.5% (inactive) | -15.6% (inactive) | 120 | -23.1% (inactive) | 122 | -0.422 (inactive) | -4.7e-05 (inactive) | 0.00716 (inactive) | 16.9% (inactive) | 14.7% (inactive)
5 | COc1ccc(-c2cc(C(F)(F)F)n3nc(C(=O)N4CCOCC4)nc3n2)cc1 | 620 | 11.1% (inactive) | -19.6% (inactive) | 103 | 41.9% (inactive) | 102 | -0.172 (inactive) | -5.6e-05 (inactive) | 0.00494 (inactive) | 10.8% (inactive) | 15.3% (inactive)
6 | CCN1CCN(C(c2cccs2)C(C)NC(=O)c2ccccc2)CC1 (centres undefined) | 528 | -0.3% (inactive) | -7.7% (inactive) | 102 | -20.1% (inactive) | 128 | -0.59 (inactive) | -3.6e-05 (inactive) | 0.00664 (inactive) | 8.51% (inactive) | 39.8% (inactive)
7 | Cc1ccc(C(c2sc3nc(C)nn3c2O)N2CC(C)OC(C)C2)cc1 (centres undefined) | 213 | -3.9% (inactive) | -30.3% (inactive) | 110 | -23.9% (inactive) | 108 | -0.44 (inactive) | -5.9e-05 (inactive) | 0.00489 (inactive) | 16.3% (inactive) | 29.9% (inactive)
8 | O=S(=O)(c1ccccc1)c1nc(-c2cccs2)oc1NCC1CCCO1 (centres undefined) | 566 | -1.8% (inactive) | 11.4% (inactive) | 108 | -17.9% (inactive) | 104 | -0.538 (inactive) | 5.1e-06 (inactive) | 0.00406 (inactive) | -17.6% (inactive) | -20.5% (inactive)
9 | O=C(CSc1nc2ccccc2s1)N1CCN(C(=O)c2ccco2)CC1 | 394 | 0.5% (inactive) | 10% (inactive) | 104 | -45.3% (inactive) | 102 | -0.377 (inactive) | 9e-06 (inactive) | 0.00381 (inactive) | 7.64% (inactive) | 22.8% (inactive)
10 | CCN(C(=O)c1cc(Cl)ccc1OC)C1CCCCC1 | 303 | 4.5% (inactive) | 8.5% (inactive) | 109 | 15.2% (inactive) | 113 | -0.429 (inactive) | -6.2e-05 (inactive) | 0.00399 (inactive) | 13.8% (inactive) | 42% (inactive)
11 | CC1CCCN(C(=O)C23CCC(C)(C(=O)C2)C3(C)C)C1 (centres undefined) | 636 | 0% (inactive) | -8.3% (inactive) | 90.8 | -29.8% (inactive) | 99.7 | -0.593 (inactive) | -1.7e-05 (inactive) | 0.00596 (inactive) | 5.18% (inactive) | 8.32% (inactive)
12 | Cc1cc(NC(=O)COC(=O)C2COc3ccccc3O2)no1 (centres undefined) | 734 | -5.3% (inactive) | -24.5% (inactive) | 106 | -15.9% (inactive) | 103 | -0.407 (inactive) | -7.6e-05 (inactive) | 0.00343 (inactive) | 7.14% (inactive) | 12.6% (inactive)
13 | CCOC(=O)c1ccccc1NC1c2ccccc2C(=O)N1C1CCN(C(=O)OCC)CC1 (centres undefined) | 548 | -9.7% (inactive) | -12% (inactive) | 65.3 | -10.1% (inactive) | 109 | -0.463 (inactive) | -3.3e-05 (inactive) | 0.00667 (inactive) | 14.7% (inactive) | 38.1% (inactive)
14 | CN1CCc2c(sc3c2c(=O)n(-c2ccccc2)c2nnc(SCc4ccc(F)cc4)n32)C1 | 375 | 2.1% (inactive) | 9.2% (inactive) | 73.7 | -45% (inactive) | 210 | -0.608 (inactive) | -5.9e-06 (inactive) | 0.00622 (inactive) | 4.98% (inactive) | -12.6% (inactive)
